{
  "source": "PubChem BioAssay (EPA / NIEHS)",
  "note": "The source holds several records for some structures; these can differ, active in one and inactive in another. Calls of active or inactive are those of the source. How the source made its calls: active means hit-call score of the fitted dose curve at least 0.9, where 1 is the maximum; inactive means score below 0.9.",
  "data": [
    {"tested_on": "SRD5A2 (gene 6716)", "assay": "CCTE_Deisenroth_5AR_NBTE_ratio: CCTE's 5alpha-reductase NanoBRET Target Engagement Assay - Ratio, Deisenroth Lab (AID 2284322)", "conditions": "actives raise or lower the signal", "description": "CCTE_Deisenroth_5AR NBTE (5alpha-reductase NanoBRET Target Engagement Assay) is a cell-based, single-readout assay that uses HEK293T, a human kidney cell line, with measurements taken at 5 hours after chemical dosing in a 384 well plate. This assay includes a primary and secondary screen as well as an autofluorscence screen.CCTE_Deisenroth_5AR NBTE_ratio is one of four assay components calculated from the CCTE_Deisenroth_5AR NBTE assay. It is designed to measure the ratio of target acceptor fluorophore resonance to donor bioluminescent signals.Data from the assay component CCTE_Deisenroth_5AR NBTE_ratio was analyzed into 1 assay endpoint. This assay endpoint, CCTE_Deisenroth_5AR NBTE_ratio, was analyzed with bidirectional fitting relative to DMSO as the negative control and baseline of activity. Using a type of inducible reporter, gain or loss-of-signal activity can be used to understand changes in 5alpha-reductase catalytic function. Furthermore, this assay endpoint can be referred to as a primary readout. To generalize the intended target to other relatable targets, this assay endpoint is annotated to the misc protein intended target family, where the subfamily is 5-alpha reductase.\nFor transient expression of the SRD5A2-NanoLuc fusion protein, HEK293T cells are reverse transfected with pNLF1-C-SRD5A2 expression vector and incubated for 20 hours to facilitate fusion protein expression. For assay setup, 384-well non-binding surface (NBS) microplates are pre-dispensed with test chemical across an 8-point concentration series (10 nM - 29.9 uM) with two technical replicates per run. Cell suspensions are dispensed into the microplates and incubated with test chemical for a duration of three hours. Following pre-incubation with test chemical, the testosterone tracer is dispensed into each well and incubated an additional two hours. The total incubation period with test chemical is five hours, with testosterone tracer added the final two hours to reach target engagement equilibrium. For the NanoBRET endpoint measurements, a solution of Nano-Glo substrate and extracellular NanoLuc inhibitor solution is added to each test well and immediately scanned on a plate reader configured with multichromatic emission settings for donor luminescence ([…]) and acceptor fluorescence ([…]). DMSO solvent controls are included as baseline control. Plate-matched samples are run with mock tracer conditions or testosterone tracer to discriminate any potential non-specific substrate interference.", "values": [
      {"smiles": "CN(C)c1ccc(C(=C2C=CC(=[N+](C)C)C=C2)c2ccc(N(C)C)cc2)cc1", "AC50": "0.593 µM (active)"},
      {"smiles": "O=c1[nH]sc2ccccc12", "AC50": "75 µM (active)"},
      {"smiles": "CCN(CC)C(=O)c1cc(S(=O)(=O)Cc2ccccc2)c(N2CCC(c3ccccc3)CC2)cc1N(CC)CCN(C)C", "AC50": "17.3 µM (active)", "outcome": "inactive"},
      {"smiles": "CO[C@H]1/C=C/O[C@@]2(C)Oc3c(C)c(O)c4c(O)c(c(/C=N/N5CCN(C)CC5)c(O)c4c3C2=O)NC(=O)/C(C)=C\\C=C\\[C@H](C)[C@H](O)[C@@H](C)[C@@H](O)[C@@H](C)[C@H](OC(C)=O)[C@@H]1C", "AC50": "54.3 µM (active)"},
      {"smiles": "NCc1cccc(C2CCN(C(=O)c3ccc(C#Cc4ccccc4F)o3)CC2)c1", "outcome": "inactive"},
      {"smiles": "O=C(O)Cc1cc(I)c(Oc2ccc(O)c(I)c2)c(I)c1", "AC50": "77.3 µM (active)"},
      {"smiles": "COc1cc(C(=O)NC2CCN(C)CC2)ccc1Nc1ncc2c(n1)N(C1CCCC1)CC(F)(F)C(=O)N2C", "outcome": "inactive"},
      {"smiles": "CN1C(=O)N(c2ccccc2Br)Cc2cnc(Nc3ccc4c(c3)OCC(CO)O4)nc21", "note": "(stereo not given)", "outcome": "inactive"},
      {"smiles": "CCCCCCCCOC(=O)c1cc(O)c(O)c(O)c1", "AC50": "1.59 µM (active)"},
      {"smiles": "CCCCCCCCCCCO", "outcome": "inactive"},
      {"smiles": "O=c1c(-c2ccc(O)cc2)coc2cc(O)cc(O)c12", "outcome": "inactive"},
      {"smiles": "CN(C[C@@H](CC[N+]12CCC(C3CCCCC3)(CC1)CC2)c1ccc(Cl)c(Cl)c1)C(=O)c1cc(C(F)(F)F)cc(C(F)(F)F)c1", "AC50": "76 µM (active)"},
      {"smiles": "CCN(Cc1cccc(S(=O)(=O)O)c1)c1ccc(C(=C2C=CC(=[N+](CC)Cc3cccc(S(=O)(=O)O)c3)C=C2)c2ccccc2S(=O)(=O)[O-])cc1", "AC50": "2.9 µM (active)"},
      {"smiles": "CN1C(=O)CC[C@H]1c1cccnc1", "outcome": "inactive"}
    ]}
  ]
}
